# Measurements from PMC5540273 (PLoS ONE, 2017).
# Legend:
# Conditions in all cases: concentration: 1 μM, replicates: in singlicate; n = 1
# PFTAIRE2 = tested on: PFTAIRE2
# PFTK1 = tested on: T1, PFTK1
# T1 construct: gene CDK14
# PHKG1 = tested on: PHKG1
# PHKG2 = tested on: PHKG2
# PIK3C2B = tested on: PIK3C2B
# PIK3C2G = tested on: PIK3C2G
# PIK3CA = tested on: PIK3CA
# PIK3CB = tested on: PIK3CB
# PIK3CD = tested on: PIK3CD
# PIK3CG = tested on: PIK3CG
# 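Note: KINOMEscan kinase panel screen.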
Compound,%Inh (PFTAIRE2),%Inh (PFTK1),%Inh (PHKG1),%Inh (PHKG2),%Inh (PIK3C2B),%Inh (PIK3C2G),%Inh (PIK3CA),%Inh (PIK3CB),%Inh (PIK3CD),%Inh (PIK3CG)
CSc1ccc(-c2nc3n(c2-c2ccncc2)CCC3)cc1 [SKF-105561],1%,2%,5%,0%,19%,21%,0%,0%,0%,23%
c1ccc(-c2ccnc3[nH]ccc23)cc1 [SB-693578],9%,9%,0%,0%,0%,0%,0%,0%,0%,0%
Cn1cncc1C(=O)NC1CCN(c2ccnc(Nc3ccc(F)cc3)n2)C1 (stereo not shown) [GSK1379717],10%,11%,0%,6%,5%,0%,0%,0%,0%,0%
O=C(Nc1n[nH]c2nc(-c3ccco3)c(Br)cc12)C1CCN(Cc2ccccc2)C1.O=C(O)[C@H](O)[C@@H](O)C(=O)O (stereo not shown) [SB-742034],0%,27%,3%,4%,16%,13%,0%,2%,0%,4%
Cc1cccc2c(-c3ccncn3)c(-c3ccc(F)cc3)nn12 [GW515532],9%,8%,0%,0%,0%,0%,0%,0%,5%,0%
COc1cccc(C2=C(Nc3cc(Cl)c(O)c(Cl)c3)C(=O)NC2=O)c1 [SB-390767],8%,0%,0%,0%,0%,0%,0%,0%,0%,0%
Nc1ncnc2occ(-c3ccc4c(c3)CCN4C(=O)Cc3cc(F)ccc3F)c12 [GSK2645446],12%,10%,0%,0%,14%,0%,0%,0%,0%,5%
Cc1cnc(N)c(/C=C/c2cncc(C(=O)NCCc3ccc(Cl)cc3Cl)c2)c1.Cl [GSK190937],0%,9%,0%,19%,0%,2%,0%,1%,0%,4%
Cc1ccc(NC(=O)Nc2ccccc2)cc1-c1ccc(C(=O)Nc2ccncc2)cc1 [GSK1398471],25%,27%,0%,2%,27%,0%,29%,0%,0%,14%
COc1ccc(Nc2nccc(NCCNC(=O)Nc3cc(C)ccc3C)n2)cc1 [GSK1379899],9%,32%,0%,0%,90%,0%,86%,0%,0%,68%
O=C(Nc1n[nH]c2cc(-c3ccsc3)ccc12)C1CC1 [SB-732932],13%,5%,21%,0%,14%,0%,3%,8%,0%,6%
O=C(Nc1n[nH]c2nc(-c3cccs3)c(Br)cc12)C1CCCC1 [SB-743341],9%,20%,2%,12%,0%,5%,5%,61%,0%,0%
Cc1c(Cn2c(C)c(C)n3c(=O)cc(N4CCOCC4)nc23)cccc1C(F)(F)F [GSK2328680],8%,10%,0%,0%,4%,0%,20%,99.1%,80%,4%
Cc1nccc(-c2c(-c3ccc(F)cc3)ncn2CCCN2CCOCC2)n1.Cl [SB-282975],24%,2%,33%,89%,0%,22%,0%,20%,49%,0%
Cc1ccc(NC(=O)c2ccc(Cl)cc2)cc1-c1ccc(C(=O)Nc2ccncc2)cc1 [GSK1398467],0%,0%,0%,16%,0%,0%,0%,0%,0%,0%
Cc1ccc(NC(=O)Nc2ccccc2F)cc1-c1ccc(C(=O)Nc2ccncc2)cc1 [GSK1398477],28%,25%,23%,4%,0%,0%,0%,0%,0%,0%
COc1ccc(CSc2nnc(-c3ccc4ncsc4c3)o2)cc1C(F)(F)F,0%,0%,0%,15%,0%,0%,0%,12%,0%,5%

Compound,%Inh (PFTAIRE2),%Inh (PFTK1),%Inh (PHKG1),%Inh (PHKG2),%Inh (PIK3C2B),%Inh (PIK3C2G),%Inh (PIK3CA),%Inh (PIK3CB),%Inh (PIK3CD),%Inh (PIK3CG)
CC(C)c1cc(-c2ccc3c(N)n[nH]c3c2)nc(N)n1 [GSK2250882],26%,4%,1%,5%,0%,0%,0%,0%,0%,5%
COc1cc2ncnc(Nc3cccc(Br)c3)c2cc1OC.Cl [GI230329],14%,16%,15%,0%,8%,0%,0%,2%,0%,0%
COc1cccc(NC(=O)Nc2ccc(C)c(-c3ccc(C(=O)Nc4ccncc4)cc3)c2)c1 [GSK1398474],27%,0%,0%,17%,100%,0%,99.9%,0%,0%,99.9%
CCCCc1nn2ncccc2c1-c1ccnc(NC2CC2)n1 [GW684374],13%,18%,0%,0%,0%,0%,0%,0%,0%,0%
Fc1ccc(-c2nn3cccc(F)c3c2-c2ccncc2)cc1 [GW475620],0%,20%,0%,0%,0%,15%,0%,0%,25%,0%
COc1cccc(CNC(=O)NC2CCN(c3ccnc(Nc4ccc(F)cc4)n3)C2)c1 (stereo not shown) [GSK1379723],7%,0%,0%,26%,0%,0%,0%,0%,2%,0%
COc1ccc(CSc2nnc(-c3ccc4c(c3)CCO4)o2)cc1,0%,0%,0%,25%,0%,0%,0%,0%,0%,0%
CS(=O)(=O)Cc1ccc(Nc2nccc(-c3c(-c4cccc(NC(=O)C5CCCCC5)c4)nn4ncccc34)n2)cc1 [GSK350559],0%,18%,4%,9%,0%,27%,12%,4%,0%,4%
NS(=O)(=O)c1cccc(N/C=C2\C(=O)Nc3ccc(S(=O)(=O)Cc4c(Cl)cccc4Cl)cc32)c1 [GSK398099],26%,5%,0%,0%,4%,0%,16%,0%,0%,41%
CS(=O)(=O)CCNCc1nc(-c2ccc3ncnc(Nc4ccc5c(cnn5Cc5ccccc5)c4)c3c2)cs1.Cl.Cl [GW569716],0%,6%,0%,0%,53%,0%,0%,0%,1%,0%
Cn1cnc2c(N)ncnc21 [SKF-97623],0%,0%,0%,0%,0%,0%,0%,0%,0%,4%
CNc1cc(-c2ccc3c(N)n[nH]c3c2)nc(N)n1 [GSK2224810],0%,18%,0%,18%,0%,0%,0%,9%,1%,5%
COC(=O)c1cccc(NC(=O)NC2CCN(c3ccnc(Nc4ccc(OC)cc4)n3)C2)c1 (stereo not shown) [GSK1379746],10%,27%,19%,0%,20%,0%,0%,0%,30%,0%
CNc1nc(-c2ccc3c(N)n[nH]c3c2)cc(N2C[C@@H](C(=O)Nc3ccccc3)CC[C@H]2C)n1 [GSK2298859],3%,17%,0%,15%,0%,0%,0%,0%,0%,0%
Fc1ccc(-c2nc[nH]c2-c2ccncc2)cc1 [SB-217360],12%,0%,0%,3%,0%,0%,12%,0%,0%,0%
COc1ccc(Nc2nccc(N3CCC(NC(=O)c4cc5ccccc5s4)C3)n2)cc1 (stereo not shown) [GSK1379738],16%,4%,0%,0%,0%,0%,0%,0%,0%,0%
Cc1ccccc1-c1cc(-c2c[nH]nc2-c2ccccn2)ccn1 [GW680061],0%,0%,0%,0%,0%,0%,0%,0%,4%,0%
